Source: ChEMBL document CHEMBL3433997, “St. Jude Leishmania screening dataset” (2016)

What was measured:
Format in all cases: functional
[1] = molecular target: Solute carrier family 2, facilitated glucose transporter member 1 (Homo sapiens) (UniProt P11166); test: ST_JUDE_LEISH: Cytotoxicity at 2uM final concentration against transgenic Leishmania Mexicana promastigotes LmGLUT1 that are glucose transport deficient and complemented with the human glucose transporter GLUT1. Activity is measured by DNA content using SYBR green in vitro
Chain of Solute carrier family 2, facilitated glucose transporter member 1 (Homo sapiens) (P11166 whole entry): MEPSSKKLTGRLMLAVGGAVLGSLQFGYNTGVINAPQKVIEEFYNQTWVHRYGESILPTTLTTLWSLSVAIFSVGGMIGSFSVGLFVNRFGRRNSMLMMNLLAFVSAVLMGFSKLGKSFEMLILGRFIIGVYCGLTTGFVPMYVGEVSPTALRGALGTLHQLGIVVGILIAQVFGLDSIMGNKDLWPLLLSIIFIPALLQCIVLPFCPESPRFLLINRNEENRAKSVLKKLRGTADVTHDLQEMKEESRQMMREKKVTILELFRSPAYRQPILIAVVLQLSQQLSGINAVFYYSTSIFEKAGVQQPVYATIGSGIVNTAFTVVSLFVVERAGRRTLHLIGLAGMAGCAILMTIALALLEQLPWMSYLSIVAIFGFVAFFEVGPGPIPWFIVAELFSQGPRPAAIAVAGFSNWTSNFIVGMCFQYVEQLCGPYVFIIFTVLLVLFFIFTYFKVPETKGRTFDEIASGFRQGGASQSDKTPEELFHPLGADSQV

[2] = molecular target: Hexose transporter 1 (Plasmodium falciparum) (UniProt O97467); test: ST_JUDE_LEISH: Cytotoxicity at 2uM final concentration against transgenic Leishmania Mexicana promastigotes LmPfHT that are glucose transport deficient and complemented with the Plasmodium falciparum hexose transporter. Activity is measured by DNA content using SYBR green in vitro
[3] = molecular target: Glucose transporter (Leishmania mexicana) (UniProt O61059); test: ST_JUDE_LEISH: Cytotoxicity at 2uM final concentration against transgenic Leishmania Mexicana promastigotes LmGT2 that are glucose transport deficient and complemented with the L. Mexicana glucose transporter 2. Activity is measured by DNA content using SYBR green in vitro

COc1ccc2nccc([C@@H](O)CN3CCC(NCc4cc5ccccc5cn4)CC3)c2n1
inhibition [1]: 12.2%
inhibition [2]: 17.3%
inhibition [3]: 7.09%

FC(F)(F)c1cccc(CCNc2nccc(NCc3ccc(Cl)cc3Cl)n2)c1
inhibition [1]: 9.74%
inhibition [2]: 6.08%
inhibition [3]: 1.55%

Cc1ccc(N(CCC(=N)N)Cc2ccccc2)cc1
inhibition [1]: 8.97%
inhibition [2]: 3.59%
inhibition [3]: 4.68%

CC(C)(C)C1CCC(C(=O)c2ccc3ccccc3c2O)CC1 (configuration not stated)
inhibition [1]: 1.28%
inhibition [2]: -0.87%
inhibition [3]: 0.57%

Cc1cc(NCCC(=O)NCc2cccc(F)c2)nc(Nc2ccccc2)n1
inhibition [1]: 8.44%
inhibition [2]: 7.08%
inhibition [3]: -6.28%

C=CCn1c(C)cc(C(=O)COc2ccc(S(=O)(=O)N3CCOCC3)cc2[N+](=O)[O-])c1C
inhibition [1]: 2.97%
inhibition [2]: 0.91%
inhibition [3]: 0.84%

Cc1ccc(C(=O)Nc2ccc(Nc3ccnc4cc(-c5ccccn5)ccc34)cc2O)cc1
inhibition [1]: 7.39%
inhibition [2]: 10%
inhibition [3]: 4.76%

Clc1ccc2c(NCCNc3ccnc4cc(Cl)ccc34)ccnc2c1
inhibition [1]: -0.52%
inhibition [2]: -2.22%
inhibition [3]: -0.13%

CCN(CC)CCCC(C)Nc1ccnc2cc(C#N)ccc12 (configuration not stated)
inhibition [1]: -0.82%
inhibition [2]: -2.04%
inhibition [3]: -3.31%

N#Cc1ccc(C=Cc2nccc3c2[nH]c2ccccc23)cc1
inhibition [1]: 10.9%
inhibition [2]: 9.49%
inhibition [3]: 9.13%

O=C(Nc1ccccc1)c1cccc(Nc2nccc(Nc3ccc(Oc4ccccc4)cc3)n2)c1
inhibition [1]: 0.65%
inhibition [2]: 1.07%
inhibition [3]: 0.87%

Cc1cc2nc(-c3ccc(C(=O)NCCCc4ccccc4)cc3)[nH]c2cc1C
inhibition [1]: 9.41%
inhibition [2]: 9.39%
inhibition [3]: 10.1%

C=C[C@]1(C)C[C@@H](OC(=O)NC(=O)CCCS(=O)(=O)c2nnc(C)s2)[C@]2(C)[C@H](C)CC[C@]3(CCC(=O)[C@H]32)[C@@H](C)[C@@H]1O
inhibition [1]: 11.1%
inhibition [2]: 11.3%
inhibition [3]: 6.8%

N#Cc1ccc(N(CCOC(=O)c2ccccc2)Cc2ccccc2C(F)(F)F)cc1C(F)(F)F
inhibition [1]: 1.67%
inhibition [2]: 1.18%
inhibition [3]: -0.51%

CCOC(=O)c1ccc(COc2ccc(C)nc2)cc1
inhibition [1]: -1.54%
inhibition [2]: -0.85%
inhibition [3]: 0.17%

O=C([C@H]1CCCCN1c1ccc([N+](=O)[O-])c2ccccc12)N1CCN(c2ncccn2)CC1
inhibition [1]: 2.02%
inhibition [2]: 3.05%
inhibition [3]: 2.64%

Cc1cccc2nc(-c3cccc(-c4cccc(C(=O)NCCc5cn(C)cn5)c4)c3)[nH]c12
inhibition [1]: -0.8%
inhibition [2]: -0.53%
inhibition [3]: 0.89%

COc1ccc2c(c1)OC(C)(C)CC2=NOS(=O)(=O)c1ccc(C)cc1
inhibition [1]: 2.81%
inhibition [2]: 0.98%
inhibition [3]: 2%

COc1cc2ncnc(NCCc3ccccc3Cl)c2cc1OC
inhibition [1]: -1.61%
inhibition [2]: -0.48%
inhibition [3]: -0.92%

Cc1ccc2c(c1)c(C1CCN(C(=O)c3ccc([N+](=O)[O-])o3)CC1)cn2C
inhibition [1]: 8.36%
inhibition [2]: 9.14%
inhibition [3]: 4.16%

COc1ccc2nccc([C@@H](O)CN3CCC(NCc4nc5c(F)cccc5[nH]4)CC3)c2c1
inhibition [1]: 1.46%
inhibition [2]: 0.84%
inhibition [3]: -0.41%

Cn1cncc1C(=O)Nc1cccc(-c2ccc(-c3nc4cc(C(F)(F)F)ccc4[nH]3)cc2)c1
inhibition [1]: 9.17%
inhibition [2]: 6.73%
inhibition [3]: 5.1%

Cc1ccc(Nc2nc(-c3ccccn3)cs2)nc1
inhibition [1]: 75.7%
inhibition [2]: 65.5%
inhibition [3]: 69.3%

CCCNCc1ccc(-c2ccc(CN(CCOC)C(=O)CCC(=O)c3ccc(OC)c(F)c3)cc2)nc1
inhibition [1]: 0.12%
inhibition [2]: 3.36%
inhibition [3]: 1.5%

N#Cc1ccc2[nH]cc(CN3CCC4(CC3)CN(CCNCc3ccccc3)C(=O)CO4)c2c1
inhibition [1]: 2.13%
inhibition [2]: -0.73%
inhibition [3]: 5.02%

Cc1cccc(NC(=O)N(Cc2cc3cc(C)cc(C)c3[nH]c2=O)C2CC2)c1
inhibition [1]: 9.62%
inhibition [2]: 10.1%
inhibition [3]: 6.55%

COc1ccc2c(N/N=C/c3cccc([N+](=O)[O-])c3)ccnc2c1
inhibition [1]: -2.24%
inhibition [2]: -3.16%
inhibition [3]: -0.29%

CCOc1ccc2[nH]c(C)cc(=NN=Cc3ccccc3Cl)c2c1
inhibition [1]: 12.3%
inhibition [2]: 8.94%
inhibition [3]: 5.71%

CC1CNC(c2ccc(NC(=O)Nc3ccc(C4=NC(C)CN4)cc3)cc2)=N1 (configuration not stated)
inhibition [1]: 4.6%
inhibition [2]: 5.64%
inhibition [3]: 3.84%

O=C(/C=C/c1ccc(Cl)c(Cl)c1)NCCCN1CCC(c2c[nH]c3ccccc23)CC1
inhibition [1]: 6.28%
inhibition [2]: 5.12%
inhibition [3]: 6.57%

CO/C(=C\C=C\c1cc2cc(Cl)c(Cl)cc2[nH]1)C(=O)NC1CC2CCCC(C1)N2C (configuration not stated)
inhibition [1]: 1.7%
inhibition [2]: 0.66%
inhibition [3]: 5.12%

CCn1c(CN2CCC(C)CC2)nc2cc(NC(=O)c3cccs3)ccc21
inhibition [1]: 9.93%
inhibition [2]: 9.8%
inhibition [3]: 12.5%

Fc1ccccc1C=NN=c1cc[nH]c2ccccc12
inhibition [1]: 4.61%
inhibition [2]: 4.39%
inhibition [3]: 4.15%

Cc1cccc2nc(-c3ccc(-c4ccc(NC(=O)NC5CC5c5ccccc5)cc4)cc3)[nH]c12 (configuration not stated)
inhibition [1]: 0.9%
inhibition [2]: -1.52%
inhibition [3]: 4.78%

O=C(Nc1ccc(Cl)c(Cl)c1)N[C@H]1CCN(CCCCCNC(=O)C2CC2c2ccc(Cl)c(Cl)c2)C1 (some centres not stated)
inhibition [1]: 12.3%
inhibition [2]: 8.71%
inhibition [3]: 10.6%

CC(C)=CC1C(C(=O)n2c(=N)[nH]c3ccccc32)C1(C)C (configuration not stated)
inhibition [1]: 9.13%
inhibition [2]: 7.8%
inhibition [3]: 5.36%

CCCCCC(C)C(C)c1cc(OC(N)=O)c2c(c1)OC(C)(C)C=C2c1ccncc1 (configuration not stated)
inhibition [1]: -3.81%
inhibition [2]: -1.09%
inhibition [3]: -1.38%

COc1ccc2nc(C)cc(N/N=C/c3cccc([N+](=O)[O-])c3)c2c1
inhibition [1]: 8.97%
inhibition [2]: 7.38%
inhibition [3]: 7.7%

COc1cc2c(cc1C(F)(F)F)N(C(=O)Nc1cc(F)cc(-c3cccnn3)c1)CC2
inhibition [1]: -2.16%
inhibition [2]: -2.17%
inhibition [3]: 2.7%

COc1cc(C2=NN(S(=O)(=O)c3c(C)cc(C)cc3C)CCCC2)ccc1Cl
inhibition [1]: 4.03%
inhibition [2]: 3.46%
inhibition [3]: 3.33%

COc1ccc(-c2cccc(NC(=O)c3ccc(Cl)cc3)c2)cc1CN1CCNCC1
inhibition [1]: 2.69%
inhibition [2]: 0.49%
inhibition [3]: -0.7%

COc1ccc(NC(=O)N2CCN(CCCCCNC(=O)/C=C/c3ccc(C(F)(F)F)cc3)CC2)cc1Cl
inhibition [1]: 2.21%
inhibition [2]: 1.82%
inhibition [3]: 1.35%

CCC(C(=O)Nc1ccccc1)n1nc(-c2ccc(C)c(S(=O)(=O)N3CCCCC3)c2)ccc1=O (configuration not stated)
inhibition [1]: 3.12%
inhibition [2]: 4.1%
inhibition [3]: 4.74%

CC(=O)Nc1ccc(NC(=O)c2cc(-c3ccc(C)cc3O)n[nH]2)cc1
inhibition [1]: -0.23%
inhibition [2]: 7.7%
inhibition [3]: 0.4%

O=C(Nc1ccc(-c2nc3ccccc3[nH]2)cc1)C1CCN(Cc2cccc(F)c2F)CC1
inhibition [1]: 24.2%
inhibition [2]: 28.4%
inhibition [3]: 16%

O=c1nc2[nH]c3ccccc3n2c(=O)[nH]1
inhibition [1]: 3.69%
inhibition [2]: 2.18%
inhibition [3]: 3.41%

O=C(/C=C/c1c[nH]c2ccccc12)NCCCCCN1CCC(c2c[nH]c3ccccc23)CC1
inhibition [1]: 3%
inhibition [2]: 1.49%
inhibition [3]: 1%

O=C(Nc1cccc(CN2CCCN(CC3CC3)CC2)c1)c1ccc(-c2ccccc2)cc1
inhibition [1]: 3.62%
inhibition [2]: 4.69%
inhibition [3]: -0.4%

O=C(NCCCCN1CCN(c2cccc3c2OCCO3)CC1)c1ccc(NC(=O)c2cc(Cl)cc(Cl)c2)cc1
inhibition [1]: 2.62%
inhibition [2]: 2.75%
inhibition [3]: 3.56%

CCn1c(=O)c(C(=O)Nc2cc(Cl)c(OC)cc2OC)nc2ccccc21
inhibition [1]: 11.7%
inhibition [2]: 9.32%
inhibition [3]: 10.5%

CCc1sc(N2CCC(C)CC2)nc1C(=O)Nc1ccc(F)cc1C(F)(F)F
inhibition [1]: 2.29%
inhibition [2]: 3.34%
inhibition [3]: 0.26%

Cc1cc(N[C@@H](Cc2ccccc2)C(=O)NCc2cccc(F)c2)nc(NCc2ccccc2C)n1
inhibition [1]: 5.14%
inhibition [2]: 4.67%
inhibition [3]: 3.17%

CCCc1nc2c(N3CC(NC(=O)/C=C/c4ccccc4)C3)cccc2n1C1CC1
inhibition [1]: 9%
inhibition [2]: 7.28%
inhibition [3]: 8.19%

O=C(Nc1ccc(-c2cccc(-c3nc4ccccc4[nH]3)c2)cc1)Nc1ccsc1
inhibition [1]: -0.72%
inhibition [2]: 4.27%
inhibition [3]: -0.62%

CC(C)NCc1ccc(-c2cccc(NC(=O)c3cccc(C#N)c3)c2)cc1
inhibition [1]: 2.87%
inhibition [2]: 2.38%
inhibition [3]: -2.27%

Cc1cc(Nc2ccc(C)c(Cl)c2)n2ncnc2n1
inhibition [1]: -2.06%
inhibition [2]: -1.7%
inhibition [3]: -4.9%

CN1CCN(Cc2cccc(-c3cc4nccc(Nc5ccc(Oc6ccccc6)cc5)c4cc3Cl)c2)CC1
inhibition [1]: -1.94%
inhibition [2]: 0.9%
inhibition [3]: 1.01%

C=C[C@H]1CN(CCCCCCC)CC[C@H]1CC(=O)Nc1cnnc2ccc(OC)cc12
inhibition [1]: 1.79%
inhibition [2]: 0.25%
inhibition [3]: 4.78%

Cc1cc(NC(=O)Nc2ccc(Oc3ccccc3)cc2)c2ccccc2n1
inhibition [1]: 0.26%
inhibition [2]: 1.44%
inhibition [3]: -0.34%

Cc1[nH]c(C)c(-c2ccc(OCc3cc(C(F)(F)F)cc(C(F)(F)F)c3)nc2)c(=O)c1Cl
inhibition [1]: 6.26%
inhibition [2]: 9.78%
inhibition [3]: 4.84%

CN(C)Cc1cccc(-c2ccc(NC(=O)c3ccc4c(=O)n(CC5CCCO5)cnc4c3)cc2)c1 (configuration not stated)
inhibition [1]: 38.5%
inhibition [2]: 22.4%
inhibition [3]: 14.5%

CC1CC(NCCCNc2cc(=O)c3ccccc3[nH]2)c2c1cc(Cl)c(Cl)c2Cl (configuration not stated)
inhibition [1]: -1.8%
inhibition [2]: -2.9%
inhibition [3]: 2.54%

COc1ccc(C)cc1NC(=O)CSc1nc2cccnc2n1C1CCCCC1
inhibition [1]: 5.9%
inhibition [2]: 4.88%
inhibition [3]: 3.28%

CC(=O)Nc1nc(C(=O)Nc2ccc(-c3ccc(-c4nc5cc(F)ccc5[nH]4)cc3)cc2)cs1
inhibition [1]: 2.38%
inhibition [2]: -2.61%
inhibition [3]: -1.02%

NCc1ccc(-c2ccc3c(N)nccc3c2)cc1
inhibition [1]: -3.43%
inhibition [2]: 0.57%
inhibition [3]: 0.41%

Cc1cc(-c2ccc(NC(=O)N3CCc4cc(Cl)c(N5CCN(C)CC5)cc43)cc2)ccc1C#N
inhibition [1]: 78.1%
inhibition [2]: 77.2%
inhibition [3]: 81.7%

O=C(COc1ccccc1)Nn1cnc2ccccc21
inhibition [1]: 3.76%
inhibition [2]: 0.83%
inhibition [3]: 0.3%

O=C(/C=C/c1ccc(Cl)c(Cl)c1)N1CCC(CCN2CCC(c3c[nH]c4ccncc34)CC2)CC1
inhibition [1]: 3.03%
inhibition [2]: 4.39%
inhibition [3]: 6.65%

O=C(Nc1cccc(Cl)c1)c1cc2ccccc2cc1O
inhibition [1]: 2.74%
inhibition [2]: 3.05%
inhibition [3]: 2.04%

COc1ccc(Br)cc1/C=C/C(=O)Nc1cccc(C2CCN(C)CC2)c1
inhibition [1]: 3.43%
inhibition [2]: 0.87%
inhibition [3]: 4.16%

NS(=O)(=O)NCCCN1CCN(c2ccccc2)CC1
inhibition [1]: 1.95%
inhibition [2]: 1.37%
inhibition [3]: 1.5%

Cc1cccc(CN2CCN(c3ncc(C(=O)NC4CC4)cc3Cl)CC2)c1
inhibition [1]: 4.67%
inhibition [2]: 2.14%
inhibition [3]: 2.71%

O=C(NCCCCN1CCC(c2ccc3c(c2OCCCO)CCCC3)CC1)c1ccc(-c2ccc(C(F)(F)F)cc2)c(CO)c1
inhibition [1]: -0.96%
inhibition [2]: -0.59%
inhibition [3]: -0.61%

O=C(C=Cc1ccc(F)cc1)NC1CCC(CCN2CCc3ccc(-c4cnccn4)cc3CC2)CC1 (configuration not stated)
inhibition [1]: 0.54%
inhibition [2]: -0.24%
inhibition [3]: 1.49%
